RecA splice inh: inhibitors of M. tuberculosis RecA intein splicing. inhibition, % (no concentration beside the values). hit rate 0.75% among 290,000. P9WHJ3. cell-free RecA intein splicing, fluorescence. AID 2221; in the data active means inhibition above about 30%;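 further: 0% = vehicle wells and 100% = reference inhibitor control wells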
Target sequence (P9WHJ3 whole entry, looked up, canonical isoform): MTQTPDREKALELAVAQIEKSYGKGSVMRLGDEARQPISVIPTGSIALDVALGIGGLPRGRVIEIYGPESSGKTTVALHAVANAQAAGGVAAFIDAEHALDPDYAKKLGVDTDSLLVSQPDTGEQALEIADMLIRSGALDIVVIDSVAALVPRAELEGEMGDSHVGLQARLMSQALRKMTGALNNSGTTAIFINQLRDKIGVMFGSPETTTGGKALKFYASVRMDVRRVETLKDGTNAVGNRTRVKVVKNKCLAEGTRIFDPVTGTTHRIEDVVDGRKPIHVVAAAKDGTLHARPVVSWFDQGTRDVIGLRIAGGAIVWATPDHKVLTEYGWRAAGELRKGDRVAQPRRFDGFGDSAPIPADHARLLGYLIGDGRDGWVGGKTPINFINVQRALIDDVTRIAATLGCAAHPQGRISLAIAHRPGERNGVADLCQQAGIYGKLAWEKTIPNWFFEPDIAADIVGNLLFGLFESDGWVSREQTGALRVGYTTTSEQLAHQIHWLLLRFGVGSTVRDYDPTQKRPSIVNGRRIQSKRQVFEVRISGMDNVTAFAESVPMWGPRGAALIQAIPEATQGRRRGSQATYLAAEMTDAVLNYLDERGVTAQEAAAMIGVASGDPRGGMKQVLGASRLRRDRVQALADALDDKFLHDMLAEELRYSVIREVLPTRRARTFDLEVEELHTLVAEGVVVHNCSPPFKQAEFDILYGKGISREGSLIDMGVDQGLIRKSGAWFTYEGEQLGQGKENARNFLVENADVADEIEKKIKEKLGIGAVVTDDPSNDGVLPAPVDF
CCHF vOTU inh: blocks the CCHF virus ovarian tumor domain protease | CCHFV vOTU protease, Pep-AMC fluorescence | inhibition, % at 11.5 µM | hit rate 0.55% among 370,000 | AID 651958; in the data active means inhibition above about 30%; further: 0% = vehicle wells with enzyme and 100% = no enzyme wells
SARS 3CLpro inh: SARS-CoV 3CLpro protease inhibition | P0C6X7 | recombinant SARS-CoV 3CLpro, quenched FRET peptide cleavage | inhibition, % at 6 µM | hit rate 0.14% among 290,000; in the data active means inhibition above about 12%
PriA SSB inh: blocks PriA binding to SSB C-terminal tail | AlphaScreen SSBct-PriA binding, biotinylated peptide | inhibition, % at 33 µM | hit rate 0.6% among 430,000 | AID 1272365; in the data active means inhibition mostly above about 37%, no sharp cut-off; inactive means mostly below about 20%;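 further: plate controls were negative control peptide for no effect and reference peptide for full effect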
VHR inh abs: blocks human VHR1 dual specificity phosphatase; inhibition, % at 13.3 µM; hit rate 0.52% among 290,000; recombinant VHR phosphatase, pNPP absorbance; P51452; in the data active means inhibition above about 50%
Starred values were filed as active, the others as inactive; i = inactive; nt = no result shown; ! = not confirmed by another sample. Rows were chosen to be rich in hits. Some 1.7% of all compounds tested hit in one or more screens of this group.

SMILES	RecA splice inh	CCHF vOTU inh	SARS 3CLpro inh	PriA SSB inh	VHR inh abs
O=C(Oc1ccc2ccccc2c1)C1CCC1	-2.6	-7.5	0.7	-23.6	51.0*
CCOC(=O)C(C)Sc1nnc2[nH]c(=O)cc(CC)n12 (centres undefined)	nt	nt	nt	-2.0	nt
CCC(C(=O)N1CCN(Cc2ccc3c(c2)OCO3)CC1)n1c(=O)[nH]c2ccccc2c1=O (centres undefined)	-2.7	12.1	-0.4	1.6	51.2*
Cc1ccccc1NCC(O)Cn1c2ccccc2c2ccccc21 (centres undefined)	nt	nt	nt	-8.0	nt
CC(=O)Nc1ccc(SCCCC(=O)N2CCN(C)CC2)nn1	nt	nt	nt	-11.0	nt
COc1ccc(-c2nnc(SCC(=O)Nc3nc(-c4ccccc4)cs3)o2)cc1OC	nt	nt	nt	-4.0	nt
O=C(O)c1ccccc1SC1CC(=O)N(c2ccc(C(F)(F)F)cc2)C1=O (centres undefined)	nt	nt	nt	4.0	nt
CCS(=O)(=O)N1Cc2ccccc2CC1C(=O)N1CCN(c2ccccc2)CC1 (centres undefined)	1.2	11.0	3.0	-6.0	51.5*
CCN1CCN(Cc2ccc(NC(=O)c3cc(NC(=O)c4cncc(-c5cccs5)c4)cc(OC)c3)cc2C(F)(F)F)CC1	22.2	3.8	-12.8	41.8*	12.7
Cc1ccsc1C=Nn1c(-c2ccccn2)n[nH]c1=S	nt	nt	nt	88.0*	nt
COc1ccc(C)cc1NCc1ccc([N+](=O)[O-])cc1	0.7	-9.7	-7.8	40.1*	-27.6
C(=C\CSc1cccc2cccnc12)/CSc1cccc2cccnc12	nt	nt	nt	47.5	nt
Cc1nn(-c2ccccc2)c(Cl)c1C1C(C#N)=C(N)Oc2n[nH]c(C)c21 (centres undefined)	62.4*	1.1	-0.7	-1.4	-3.9
Cc1ccc(Nc2nc(-c3ccccn3)cs2)cc1	nt	nt	nt	109.0*	nt
CN(C)S(=O)(=O)c1ccc(C(=O)Nc2nnc(Cc3cccs3)o2)cc1	nt	nt	nt	74.0*	nt
O=C(Nc1ccc2c(c1)C(=O)NCCO2)c1ccc(Br)o1	nt	nt	nt	-5.0	nt
CCCC(CCC)C(=O)Nc1ccc(-c2nc3cccnc3s2)cc1	nt	nt	nt	-18.0	nt
Cc1c(C(=O)N2CCCC2)oc2ccc(Br)cc12	2.9	8.1	-2.6	-0.3	53.4*
CCOC(=O)c1c(-c2ccccc2)oc2ccc(O)cc12	-3.0	-0.9	2.0	-26.2	21.9
CCc1ccc(OCC(=O)Nc2cccc3c2CCCC3)cc1	2.1	11.1	-0.9	50.8*	-1.6
COc1ccc(-n2ncc3c2CC(C)(C)CC3NC(=O)CCCN2CCCC2=O)cc1 (centres undefined)	3.0	-8.7	-1.7	3.3	56.8*
O=C(c1ccncc1)N1CCC(c2ccsc2)CC1	nt	nt	nt	3.0	nt
Nc1ccccc1Nc1cc(-c2ccccc2)nn1-c1cccc(Cl)c1	16.2	26.8	8.3	59.0*	10.2
CCOC(=O)c1sc(N2N=C(C)C(N=Nc3cccc(C)c3)C2=O)nc1C (centres undefined)	1.2	3.2	-0.9	1.6	55.2*
O=C(O)COc1ccc(F)cc1	nt	nt	nt	-1.0	nt
SMILES	RecA splice inh	CCHF vOTU inh	SARS 3CLpro inh	PriA SSB inh	VHR inh abs
COC(=O)c1cccc2nc3c(C(C)O)cccc3nc12 (centres undefined)	2.1	14.8	nt	41.5*	14.2
CCO[C@H]1OC(C(=O)NCc2ccccc2)=C[C@@H](c2ccc(C(F)(F)F)cc2)[C@@H]1CCCO	2.5	19.1	0.8	2.3	17.5
Cc1cc(N2CCN(c3cccc(C)c3C)CC2)nc(-c2ccccc2)n1	6.0	7.5	0.3	-10.3	52.9*
COc1ccc(C(=O)n2nnc3ccccc32)cc1OC	nt	-7.3	-0.4	-6.2	11.5
CCCOC1(NS(=O)(=O)c2ccccc2)C(Cl)=C(Cl)C(=O)c2ccccc21 (centres undefined)	nt	nt	nt	0.0	nt
CCCC(=O)Nc1cccc2c1CCCC2	0.2	8.1	4.0	-4.0	-14.6
Cc1cc(C)c2nc(N(CCCN(C)C)C(=O)c3ccc(S(=O)(=O)N4CCCCCC4)cc3)sc2c1	4.8	21.9	nt	36.0*!	nt
Cc1nc(C(C)C)c(C(=O)Nc2nc(-c3ccccn3)cs2)s1	nt	nt	nt	59.2*	nt
COc1ccc2c(c1)Cc1sc(NC(C)=O)nc1-2	5.3	81.0*	-11.6	-0.3	-2.0
Cc1nc2ccc(NC(=O)Cc3ccc([N+](=O)[O-])cc3)cc2c(=O)n1-c1ccccc1	nt	nt	nt	10.0	nt
COc1ccc(OC)c(S(=O)(=O)NCCn2ccnc2-c2ncccn2)c1	nt	nt	nt	91.0*	nt
c1cnc2c(SCc3ccc(-c4nnco4)cc3)cccc2c1	2.0	-10.7	2.8	74.2*	3.6
O=[N+]([O-])c1cc(Cl)ccc1Nc1ccccc1	3.4	nt	1.2	89.2*	16.5
Cc1cc(NCc2ccccc2)n2ncc(-c3ccccc3)c2n1	6.2	-3.2	-0.1	-24.7	54.7*
O=C(NCC(c1ccc(F)cc1)N1CCOCC1)c1cccc(Br)c1 (centres undefined)	-0.9	-18.5	-3.0	42.1*	11.0
Cc1noc(CNC(=O)CC(c2ccccc2)c2ccccc2)n1	nt	nt	nt	2.0	nt
CN(Cc1ccccc1C#N)S(=O)(=O)c1cccs1	-2.6	7.8	-0.1	-12.2	2.1
C[C@](O)(CNC(=O)C(=O)NCCc1ccccc1)c1ccco1	nt	nt	nt	-20.0	nt
CCOc1cc(C)c(C(C)C)cc1S(=O)(=O)n1cccn1	nt	nt	nt	-14.0	nt
O=C1CC(c2cccc([N+](=O)[O-])c2)c2c(ccc3ccccc23)N1 (centres undefined)	nt	5.0	-2.6	-6.4	28.5
COCCNCc1ccoc1	nt	nt	nt	-14.0	nt
COc1cc(OC)c(NC(=O)CSc2ncc(-c3ccc(F)cc3)o2)cc1Cl	nt	nt	nt	0.0	nt
Cn1c(SCC(=O)Nc2ccc3nc(SCC(=O)N4CCCC4)sc3c2)nnc1-c1ccc(N)cc1	nt	nt	1.4	1.3	51.6*
COc1ccc(C2CC(c3cccs3)=NN2C(=O)CSC2=NCCS2)cc1 (centres undefined)	40.9*	19.9	4.1	-22.0	14.0
CC(C(=O)N1CCCc2c1c(=O)oc1ccc(O)cc21)N1CCc2ccccc2C1 (centres undefined)	6.3	nt	0.5	-24.1	55.6*
SMILES	RecA splice inh	CCHF vOTU inh	SARS 3CLpro inh	PriA SSB inh	VHR inh abs
Nc1cccc2nc3ccccc3cc12	i	nt	1.9	-3.8	15.5
O=C(NCc1ccsc1)c1ccc(Cl)c(Cl)c1	nt	nt	nt	-13.0	nt
COc1cc(C(=O)NN=C(c2ccccc2)c2ccccn2)cc(OC)c1OC	nt	nt	nt	-5.3	nt
Cn1nc(CNS(=O)(=O)c2ccc3c(c2)CCO3)c2c1CCCC2	nt	nt	nt	-1.0	nt
COC(=O)c1ccc(C2C(=C(O)c3ccc(OC(C)C)cc3)C(=O)C(=O)N2c2cc(C)on2)cc1 (centres undefined)	nt	nt	nt	-2.9	nt
Oc1cccc2ccc[n+](CC(O)Cn3c4ccccc4c4ccccc43)c12 (centres undefined)	7.8	5.3	11.7	73.4*	-10.5
COC(=O)C1=C(N)C[C@H](C)S1	nt	nt	nt	-11.0	nt
O=C(Nc1ccc(-c2ccc3nnc(-c4ccncc4)n3n2)cc1)c1cccnc1Cl	nt	nt	nt	18.0	nt
OC(c1ccccn1)(c1ccccn1)c1ccccn1	-2.2	-15.8	-3.0	79.2*	7.3
O=S(=O)(/C=C/c1ccccc1)NCCc1nc2c(c(C(F)(F)F)n1)CCCC2	nt	nt	nt	-9.0	nt
